The campaign covered roughly 190,000 compounds. About 790 (0.42%) were called active. Only a selection was taken, and actives are over-represented in it overall. Values without a mark were called inactive.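 The calls were made as follows: active = inhibition above a set limit, the median over all tested compounds plus 3 SD (cut at about 9.5% in these data); inconclusive = no clear call, values can overlap the other calls; inactive = the rest.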

Drawing on PubChem BioAssay AID1066 (SRMLSC, 2008), this text covers inhibition for 96 molecules.

The experiment concerns HMG-CoA reductase (Enterococcus faecalis, mvaE). Put plainly: class II HMG-CoA reductase enzyme inhibition – biochemical, Enterococcus faecalis, primary screen (AID 1066).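 Also: enzyme runs in reverse so mevalonate oxidation gives rising NADPH absorbance; 0% = complete reaction with DMSO and 100% = background rate lacking mevalonate.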 The conditions noted are these: purified E. faecalis HMGR, NADPH absorbance 340 nm kinetic; at 10 µM; hits give high values.
Consider `O=C(N/N=C/c1ccco1)c1ccc(C(=O)N/N=C/c2ccco2)o1`, for which the inhibition (commonly the relative decrease from the control value, in per cent) is 3.83%. With `CCCOCC(O)CC(CC)C(=O)NNC(=S)Nc1ccccc1` (stereo unspecified) the figure was -0.14%. The same measure for `C=CCN(CC=C)CCOc1ccccc1[N+](=O)[O-]`: -2.7%. As for `C/C(=N\NS(=O)(=O)c1ccc(Cl)cc1)c1ccc(NC(=O)c2ccco2)cc1`, the inhibition is 2.58%. As for `CCOC(=O)CNC(=O)N1c2ccccc2Sc2ccccc21`, the inhibition was 10.8% (active). The same measure for `N#C/C(=C1\CCCN1)c1nc(-c2ccccc2)cs1`: -5.6%; for `COc1ccc(-c2cc(-c3ccc(N)cc3)nc(N)c2C#N)cc1OC`: 11.6% (active). The same measure for `O=C(Nc1ccccc1)N1CCN(C(=O)Nc2ccccc2)CC1`: -2.68%; for `Cc1cccc(-n2cc(CN3CCN(C(=O)c4ncn[nH]4)CC3)c(-c3cccc(F)c3)n2)c1`: -4.4%. For the molecule `N/C(=N\OC(=O)COc1ccc([N+](=O)[O-])cc1)c1ccc(Br)cc1`, the inhibition was -0.17%. Consider `O=C1Nc2ccc([N+](=O)[O-])cc2C1=Nc1cccc(CO)c1`, for which the inhibition is -7.75%. With `CCCn1c(=S)[nH]c2ccc(C(F)(F)F)cc21` the figure was -3.38%; with `COc1cc(NC(=O)N2CCOCC2)cc(OC)c1`, -5.26%; with `CCOc1ccc(Nc2nc(Cc3nnc(SCC(=O)c4ccc(C)cc4)o3)cs2)cc1`, -4.07%. As for `Cc1ccc(S(=O)(=O)N2CCOCC2)cc1C(=O)NCc1ccc(F)cc1`, the inhibition is -7.95%. With `O=C(CCC(=O)NNc1nc2ccccc2c2nc(-c3ccccc3)nn12)NCCCN1CCCC1=O`, the inhibition is 11.7% (active). With `Cc1ccc(Cl)c(NC(=O)CN(C)CC(=O)Nc2ccc(F)c(F)c2F)c1Cl` the figure was -3.18%; with `C/C(=N\NC(=O)NC1CCCCC1)c1ccc(OC(F)F)cc1OC(F)F`, -0.33%.

`C/[N+]([O-])=C\c1ccc([N+](=O)[O-])o1`: the inhibition was 11% (active). The same measure for `COc1cc(/C=N/n2c(C)n[nH]c2=S)ccc1OCc1ccccc1`: 5.27%; for `CCCCN(C(=O)/C=C/c1ccco1)c1c(N)n(CC(C)C)c(=O)[nH]c1=O`: 1.3%; for `CCC(C)(C)NC(=O)CN(Cc1cccs1)C(=O)CNS(=O)(=O)c1ccc(F)cc1`: -1.17%.

`O=C1c2ccccc2C(=O)N1CCC(c1ccccc1)c1ccco1` (stereo unspecified): the inhibition was -3.81%. Regarding `O=C(c1ccccc1)c1ccc(OC(=O)N2CCCC2)cc1`, the inhibition was -3.15%. With `C/C(CC(=O)Nc1cccc(F)c1)=N\NC(=O)C(=O)NC1CCCCC1` the figure was -2.25%. The same measure for `CCOC(=O)c1c(NC(=O)c2cccs2)sc(C)c1C`: 0.72%. Turning to `COC(=O)C1=C(C)N(C)C(=O)NC1c1ccc([N+](=O)[O-])o1` (stereo unspecified), the inhibition is 0.43%. With `COc1cc(NC(=S)N2CCCC(C)C2)cc(OC)c1OC` (stereo unspecified) the figure was 0.35%. The same measure for `COc1ccc(OC)c(-c2csc(NC(=O)C3=NNC(=O)CC3)n2)c1`: -3.44%; for `CCN1/C(=C/c2ccc3ccc(C)cc3[n+]2CC)Sc2ccccc21`: -2.41%. As to `O=C(COC(=O)c1cc(=O)[nH]c2ccccc12)Nc1nc(-c2cccc(Br)c2)cs1`, the inhibition was -0.22%. Turning to `CCOc1ccc(N2C(=O)/C(=C/c3ccc(C)o3)N(C)C2=S)cc1`, the inhibition was -5.07%.

Consider `O=C(CSc1nnc(Cn2cnc3ccccc32)o1)c1ccccc1`, for which the inhibition is -2.99%. `N#CC(=C1SC=CS1)c1nc(-c2ccccc2)cs1`: the inhibition was -4.9%. Turning to `O=C(Oc1ccccc1)c1ccc2nccnc2c1`, the inhibition is -2.55%. As for `COC(=O)c1c(NC(C)=O)sc(C(=O)Nc2ccccc2OC)c1C`, the inhibition was -2.99%. With `O=C(CCn1c(=S)[nH]c2ccccc2c1=O)NCCCN1CCCC1=O` the figure was -5.44%; with `CCN(CC)CCNc1nc(-c2ccc(OC(F)F)cc2)c(C)s1`, -4.92%. Consider `O=C(Nn1cnc2ccccc2c1=O)c1ccc([N+](=O)[O-])cc1Cl`, for which the inhibition was -1.28%. For the molecule `CCOC(=O)Cc1csc(NC(=O)Nc2ccccc2)n1`, the inhibition was 12.1% (active). Take `Cc1cc(NC(=O)CSc2nc3c(cc2C#N)CCCCC3)no1`: the inhibition is -2.85%. The same measure for `COc1ccccc1CC(NC(C)=O)C(=O)NC1CCN(C(=O)Nc2ccccc2Cl)CC1` (stereo unspecified): -1.31%; for `Cc1ccc(S(=O)(=O)N2CCOCC2)cc1C(=O)OC1CCCCC1=O` (stereo unspecified): 11.2% (active); for `CCn1c(/C=C/c2ccc([N+](=O)[O-])o2)nc2ccccc2c1=O`: -2.94%. With `O=C(Nc1cccc(Cl)c1)Nc1ccccc1NS(=O)(=O)c1cccs1` the figure was -2.46%; with `CCOc1ccc(-c2ccc(SCC(=O)N3CCOCC3)nn2)cc1`, -2.28%. On to `O=C1CC(N2CCN(c3ccc(F)cc3)CC2)C(=O)N1c1ccccc1` (stereo unspecified), for which the inhibition is -3%. In the case of `CN(C)/C=C(/C(=O)c1ccc(Cl)cc1)S(=O)(=O)c1ccccc1`, the inhibition is -1.53%. With `CCCCc1ccc(NC(=S)NCCCN2CCOCC2)cc1` the figure was 9.74% (active). Take `COCc1c(N)c(C)nc(Cl)c1C#N`: the inhibition is -1.22%. The same measure for `CC(=O)N/C(=C/c1ccc(OC(F)F)cc1)C(=O)O`: 0.04%; for `CCOC(=O)Cc1csc(NC(=O)CSc2ccc(Br)cc2)n1`: 5.27%. With `COC(=O)c1ccc(/C=N/N2C(C)CCCC2C)cc1` (stereo unspecified) the figure was -1.41%; with `Cc1cc(C)cc(NC(=S)NCCCN2CCOCC2)c1`, -2.33%. As for `O=C(CCc1[nH]c2ccccc2c1Sc1ccccc1)N(CCO)CCO`, the inhibition is -1.48%. On to `CC(=O)Oc1ccccc1C1=NN(C(C)=O)C(c2ccccc2)C1` (stereo unspecified), for which the inhibition is -1.75%. As to `O=C(COC(=O)c1cccc(Br)c1)Nc1cccc2c1C(=O)c1ccccc1C2=O`, the inhibition was -0.48%.

Turning to `CCC(=O)Nc1ccc(Nc2nc(Cl)nc(Nc3ccc(NC(=O)CC)cc3)n2)cc1`, the inhibition is -2.77%.

Take `Cc1ccc(NC(=S)NCCN2CCOCC2)cc1`: the inhibition was -1.8%. The same measure for `CCOc1ccc(C(c2c(C)[nH][nH]c2=O)c2c(C)[nH][nH]c2=O)cc1OCC`: -2.78%. With `CCOC(=O)c1sc(NC(=O)COc2ncnc3ccccc23)c(C(=O)OCC)c1C` the figure was 3.4%; with `O=C(CCN1c2ccccc2Sc2ccccc21)Nc1ccccc1`, -1.11%; with `Cc1cccc(OCC(=O)Nc2ccccc2F)c1`, -6.74%. The same measure for `Cc1cc(C(=O)COC(=O)C2CC2)c(C)n1-c1ccc(F)cc1`: 2.01%. Turning to `Cc1cc(C(=O)N/N=C/c2ccc(O)c([N+](=O)[O-])c2)c(C)n1-c1ccc(F)cc1`, the inhibition was 11.2% (active). With `NC(=O)COc1ccc(C23CC4CC(CC(C4)C2)C3)cc1` the figure was 6.59%.

Consider `CCOC(=O)CNC(=O)CN1C(=O)CCSc2ccccc21`, for which the inhibition is 0.21%. With `CS(=O)(=O)N(Cc1ccccc1)c1ccc(C(=O)NN=C2CCCCCC2)cc1` the figure was -2.77%; with `CCOC(=O)C1CCCN(C(=O)c2cccc(S(=O)(=O)N3CCOCC3)c2)C1` (stereo unspecified), 2.45%.

`S=c1[nH]ccn1-c1ccc(Cl)cc1`: the inhibition was -3.58%. The same measure for `N#CC(=C1CCCC1)c1nc(-c2ccc(Cl)cc2)cs1`: 25.7% (active).

Take `COc1cccc(CC2(CO)CCN(Cc3cnc(-c4cccc(C)c4)nc3)CC2)c1`: the inhibition was 10.2% (active). On to `CCc1ccc(CN2C(=O)c3ccccc3C2C(=O)NCC2CCCO2)cc1` (stereo unspecified), for which the inhibition was -2.1%. The same measure for `O=C(Oc1cccc(NC2=NS(=O)(=O)c3ccccc32)c1)c1ccncc1`: 13.3% (active); for `COc1cc(NS(=O)(=O)c2ccc(NC(=O)CN3C(=O)c4ccccc4C3=O)cc2)ncn1`: -9.27%; for `O=C1Oc2ccccc2C(=O)/C1=C/c1ccccc1O`: -4.42%.

Take `CCOC(=O)CCCNC(=O)COC(=O)c1cc(Br)c(Br)s1`: the inhibition is 6.54%.

For `CCc1ccc(NC(=O)Nc2ccncc2)cc1`, the inhibition was -0.38%.

`COc1cc(Cl)c(C)cc1NC(=O)[C@@H]1CCCN1C(=O)c1cccs1`: the inhibition was -6.68%. With `CC(=O)Nc1ccc(S(=O)(=O)N2CCN(C3CCCCCCC3)CC2)cc1` the figure was -5.25%; with `Fc1ccccc1CNC(=S)Nc1ccc(Cl)cc1`, -0.98%; with `CCCOc1ccc(N2C(=O)CC(N(CCc3ccc(S(N)(=O)=O)cc3)C(C)=O)C2=O)cc1` (stereo unspecified), -5%. With `COC(=O)c1ccc(-n2cnc3ccccc32)nc1` the figure was -2.82%; with `CC1CCCCC1NC(=O)COC(=O)Cc1ccc(Br)cc1` (stereo unspecified), -8.55%; with `CC1(C)CCc2nc(SCc3ccccc3)c(C#N)cc2C1`, 13.3% (active). With `NC(N)=NCCCc1cn(CC(=O)N2CCNCC2)nn1` the figure was -8.27%; with `CC(Sc1nnnn1C1CCCCC1)C(=O)O` (stereo unspecified), 3.4%. In the case of `COc1ccc(NC(=O)N2CCCC(c3nc(-c4ccc(F)cc4)no3)C2)cc1` (stereo unspecified), the inhibition is 1.89%. With `Cc1ccc(NC(=O)Nc2cccc(C(F)(F)F)c2)nc1` the figure was -0.23%. The same measure for `C=CCn1c(=NC(=O)c2cccs2)sc2cc(NC(C)=O)ccc21`: -0.47%; for `O=C(COc1cccc(F)c1)Oc1ccc(C(=O)c2ccccc2)cc1`: 11.7% (active).

As for `CC(C)OC(=O)CN1C(=O)c2ccccc2C1=O`, the inhibition is 0.65%. The same measure for `CCOC(=O)N1CCN(CC(=O)Nc2ccc(F)cc2)CC1`: -2.98%; for `O=C1CCN(C(=S)NCCc2ccccc2)CC1`: 4.83%.

Regarding `O=C(CSC1CC(=O)N(CCc2ccccc2)C1=O)Nc1ccc(Cl)cc1` (stereo unspecified), the inhibition is 0.85%. With `Cc1ccc(Sc2ccncc2S(N)(=O)=O)cc1` the figure was -1.29%.
